The values that follow come from PubChem BioAssay (Tox21).

Results filed as inconclusive are left out. Unmarked numbers belong to inactive results. Calls of active or inactive are those of the source. Calls come from the whole dose curve.
% is set by controls: 0 for no effect and ±100 for the full control effect; potency is the fitted concentration of half-maximal effect.

Sequence of Muscarinic acetylcholine receptor M1 (Homo sapiens) (P11229 whole entry, looked up): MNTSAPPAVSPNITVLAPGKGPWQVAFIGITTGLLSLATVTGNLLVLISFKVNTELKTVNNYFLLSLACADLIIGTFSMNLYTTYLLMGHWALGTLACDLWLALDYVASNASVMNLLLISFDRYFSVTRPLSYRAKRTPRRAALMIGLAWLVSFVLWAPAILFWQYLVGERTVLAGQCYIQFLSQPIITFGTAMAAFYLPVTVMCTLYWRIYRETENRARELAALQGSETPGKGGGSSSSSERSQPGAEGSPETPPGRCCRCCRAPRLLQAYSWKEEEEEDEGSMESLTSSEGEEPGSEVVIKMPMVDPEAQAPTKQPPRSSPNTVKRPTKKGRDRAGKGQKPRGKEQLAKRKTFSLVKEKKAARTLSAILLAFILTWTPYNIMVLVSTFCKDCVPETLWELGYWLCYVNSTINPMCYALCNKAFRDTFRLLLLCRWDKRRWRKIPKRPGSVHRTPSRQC

The assay concerns the target Muscarinic acetylcholine receptor M1 (Homo sapiens) (UniProt P11229). As to the kind of experiment: Cholinergic receptor muscarinic 1 (CHRM1) small molecule antagonists, cell-based qHTS assay (AID 1963588). Note: nearly all actives have a fitted effect of over 40% in size. The settings on record: CHRM1-CHO antagonist mode, calcium flux fluorescence; series mostly up to 61.5 µM; activity, negative = inhibition: at the top concentration. An excerpt: National Center for Advancing Translational Sciences [NCATS]
Division of Preclinical Innovation [DPI]
U.S. Environmental Protection Agency [EPA]
National Institutes of Environmental Health Sciences [NIEHS]
National Toxicology Program [NTP]
U.S. Food and Drug Administration [FDA]
The CHRM1 is a muscarinic receptor. This receptor plays a crucial role in learning and memory processes and has long been identified as a promising therapeutic target for the improvement of cognitive decline in Alzheimer's disease (AD). The CHRM1-CHO cell line stably expressing human muscarinic acetylcholine receptor M1 (CHRM1) can be used for screening agonists and antagonists of interactions between CHRM1 and its ligands. The CHRM1-CHO Calcium Flux Assay is a homogeneous fluorescence-based assay for detecting the intracellular calcium level using FDSS kinetic plate reader system.
Tox21 Assay Protocol Summary:
CHRM1-CHO cells were dispensed at 1000 cells/3uL/well in 1536-well black-clear bottom plates using a Multidrop Dispenser. After the assay plates were incubated at a 37 C/5% CO2 incubator for 18 h, 3 uL of Dye Loading Buffer was transferred to the assay plate by a Flying Reagent Dispenser. The assay plates were incubated at 37 C for 1h. For antagonist mode, 23 nL of compounds dissolved in DMSO, positive controls or DMSO only was transferred to the assay plate by a pin tool. After 5 min incubation at room temperature, 1.5 uL of acetylcholine at 50nM was added to each well. The fluorescence intensity in the plates was measured using FDSS 7000EX kinetic plate reader for 3 min at 1 sec intervals. Each test compound was measured at 15 concentrations in three independent runs.
In general terms: qHTS replaces the single test concentration by a dilution series.
For `Oc1ccc(Cl)cc1`, the Potency entry was “inactive”.
As to `CCN(CC)C(=S)S`, the Potency entry is “inactive”.
Regarding `COP(=O)(OC)C(O)C(Cl)(Cl)Cl` (stereo not given), the Potency result is “inactive”.
On the same count and under the same terms, to `CON(C)C(=O)Nc1ccc(Cl)c(Cl)c1` belongs “inactive”; to `COP(=S)(OC)Oc1ccc(Sc2ccc(OP(=S)(OC)OC)cc2)cc1`, “inactive”; to `NCc1cccnc1`, “inactive”.
On to `O=NN1CCCCC1`, for which the “activity, negative = inhibition” value is 2.35%.
Regarding `CCCC[n+]1ccccc1`, the Potency result was “inactive”.
For `CON(C)C(=O)Nc1ccc(Cl)cc1`, the “activity, negative = inhibition” value is 2.76%.
In the case of `COC(=O)c1ccccc1N`, the Potency entry was “inactive”.
Regarding `[P]#[In]`, the “activity, negative = inhibition” value was -12.6%.
For `CN(C)N`, the “activity, negative = inhibition” value was -0.255%.
With `ClCC(Cl)CCl`, the Potency result was “inactive”.
Take `OC(c1ccc(Cl)cc1)(c1cncnc1)c1ccccc1Cl` (stereo not given): the “activity, negative = inhibition” value is 5.83%.
On to `COCC(=O)N(c1c(C)cccc1C)N1CCOC1=O`, for which the “activity, negative = inhibition” value is 4.44%.
Take `CC(=O)C=C(C)C`: the Potency entry is “inactive”.
In the case of `Clc1ccc(C(c2ccc(Cl)cc2)C(Cl)Cl)cc1`, the Potency is 135 nM (active).
Consider `O=[N+]([O-])CCO`, for which the “activity, negative = inhibition” value is -3.07%.
Turning to `CNC(=S)S`, the Potency entry is “inactive”.
Turning to `O=[N+]([O-])c1ccccc1-c1ccccc1`, the “activity, negative = inhibition” value is -1.98%.
For `CCOc1nc(F)cc2nc(S(=O)(=O)Nc3c(Cl)cccc3Cl)nn12`, the “activity, negative = inhibition” value is -19.7%.
For `CCOC(=O)C1(c2ccccc2)CCN(CCC(C#N)(c2ccccc2)c2ccccc2)CC1`, the “activity, negative = inhibition” value is 5.06% [at 28.3 µM].
For `CCCCC(CC)CO[N+](=O)[O-]` (stereo not given), the “activity, negative = inhibition” value is 3.21%.
With `CCN(CC)CCN1C(=O)CN=C(c2ccccc2F)c2cc(Cl)ccc21`, the “activity, negative = inhibition” value was -8.08% [at 28.3 µM].
For `CN(N=O)C(N)=O`, the “activity, negative = inhibition” value was -25.3%.
Same read-out and setting: then `CCOC(=O)Nc1cccc(OC(=O)Nc2ccccc2)c1`, with 1.74%; and `CC(=O)C(C)(C)C`, with 6.28%.
As to `O=C(CCl)c1ccccc1`, the Potency entry is “inactive”.
For `CCC(C)(C)c1ccc(O)cc1`, the Potency entry was “inactive”.
`OCCN(CCO)CCO`: the Potency entry was “inactive”.
As to `CCCOC(=O)c1cncn1C(C)c1ccccc1` (stereo not given), the “activity, negative = inhibition” value was 5.84% [at 28.3 µM].
For the compound `CCCCN(CCCC)SN(C)C(=O)Oc1cccc2c1OC(C)(C)C2`, the Potency result is “inactive”.
Still for that read-out and setting: to `Cc1cc(Cl)ccc1OCC(=O)O` belongs “inactive”.
For the compound `CCCCCON=O`, the “activity, negative = inhibition” value is -6.43%.
Take `CNC(=O)O/N=C/C(C)(C)SC`: the “activity, negative = inhibition” value is 15%.
With `c1ccc(N2CCNCC2)cc1`, the “activity, negative = inhibition” value was 4.14% [at 28.3 µM].
As to `O=C(Cl)/C=C/C(=O)Cl`, the Potency is 1.1 nM (active).
On the same count and under the same terms, to `CC(=O)/C=C/c1ccccc1` belongs “inactive”.
With `CCCCN(CCCC)N=O`, the Potency result was “inactive”.
As for `ClCc1ccccc1CCl`, the “activity, negative = inhibition” value is -7.86%.
